# Key:
# Assay in all cases: DAPPL (digital affinity profiling via proximity ligation, sequencing); 10 mM Tris-HCl pH 7.5, 50 mM NaCl, 1 mM DTT, 4% glycerol, room temperature, 30 min; GST-TFs on glutathione beads, 16-mer random dsDNA library, 0.1% formaldehyde crosslink after washing; high values mean tight binding
# FEV = molecular target: T1, FEV (Homo sapiens, UniProt Q99581 1-238); details: protein: recombinant; tags: N-terminal GST; dsDNA, one strand shown
# T1 sequence: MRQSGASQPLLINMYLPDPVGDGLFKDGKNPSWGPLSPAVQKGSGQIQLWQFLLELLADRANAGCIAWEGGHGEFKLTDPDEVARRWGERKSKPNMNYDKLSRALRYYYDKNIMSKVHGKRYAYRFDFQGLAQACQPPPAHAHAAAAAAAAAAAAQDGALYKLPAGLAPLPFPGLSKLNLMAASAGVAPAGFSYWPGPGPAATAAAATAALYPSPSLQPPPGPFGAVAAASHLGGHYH
# Summary of the method: (§1)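 Yeast served to express human transcription factors as GST fusions, which were then captured on glutathione beads and labelled with DNA barcodes. Pooled with a tag-only sample, they were incubated with 200 nmole of a 16-mer random double-stranded DNA library for 30 min at room temperature in Tris/NaCl/DTT/glycerol buffer, washed, crosslinked with 0.1% formaldehyde, ligated by proximity, amplified by PCR and sequenced. Dividing each hexamer's read frequency for a factor by its frequency for the tag-only sample gives the binding signal.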
# ETV5 = ETV5 (Homo sapiens, UniProt P41161 1-510); details: protein: recombinant; tags: N-terminal GST; dsDNA, one strand shown
# Chain of ETV5 (P41161 whole entry): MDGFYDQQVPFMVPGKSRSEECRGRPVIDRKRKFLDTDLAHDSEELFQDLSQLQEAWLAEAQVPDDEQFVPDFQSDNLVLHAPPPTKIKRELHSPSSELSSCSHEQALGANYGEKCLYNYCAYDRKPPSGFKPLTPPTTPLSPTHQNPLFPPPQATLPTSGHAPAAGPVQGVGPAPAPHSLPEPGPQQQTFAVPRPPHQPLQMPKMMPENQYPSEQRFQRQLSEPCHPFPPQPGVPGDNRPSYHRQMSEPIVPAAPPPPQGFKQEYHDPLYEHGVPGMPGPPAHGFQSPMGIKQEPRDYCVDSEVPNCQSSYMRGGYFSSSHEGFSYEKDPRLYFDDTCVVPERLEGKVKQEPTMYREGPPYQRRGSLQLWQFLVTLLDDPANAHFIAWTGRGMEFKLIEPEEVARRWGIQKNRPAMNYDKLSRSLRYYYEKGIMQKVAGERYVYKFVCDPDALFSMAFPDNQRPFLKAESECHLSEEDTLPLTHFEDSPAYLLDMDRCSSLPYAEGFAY
# Summary of the method: as §1
# HSF1 = HSF1 (Homo sapiens, UniProt Q00613 1-529); details: protein: recombinant; tags: N-terminal GST; chain copies: 3; dsDNA, one strand shown
# Chain of HSF1 (Q00613 whole entry): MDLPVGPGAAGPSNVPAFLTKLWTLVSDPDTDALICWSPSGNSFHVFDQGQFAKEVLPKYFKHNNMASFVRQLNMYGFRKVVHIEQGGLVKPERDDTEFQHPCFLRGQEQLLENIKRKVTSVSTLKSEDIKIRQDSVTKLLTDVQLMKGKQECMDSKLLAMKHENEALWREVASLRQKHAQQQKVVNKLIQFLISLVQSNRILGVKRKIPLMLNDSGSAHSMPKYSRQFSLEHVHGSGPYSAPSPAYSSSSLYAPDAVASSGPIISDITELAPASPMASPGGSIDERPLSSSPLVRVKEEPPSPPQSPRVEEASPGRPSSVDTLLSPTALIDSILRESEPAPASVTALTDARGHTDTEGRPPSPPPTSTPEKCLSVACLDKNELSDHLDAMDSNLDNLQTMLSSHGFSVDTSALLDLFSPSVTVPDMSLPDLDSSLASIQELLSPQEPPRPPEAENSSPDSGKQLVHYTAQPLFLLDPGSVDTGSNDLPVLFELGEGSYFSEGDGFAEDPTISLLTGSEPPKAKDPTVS
# Summary of the method: as §1
# SPIC = molecular target: T2, SPIC (Homo sapiens, UniProt Q8N5J4 1-248); details: protein: recombinant; tags: N-terminal GST; dsDNA, one strand shown
# T2 sequence: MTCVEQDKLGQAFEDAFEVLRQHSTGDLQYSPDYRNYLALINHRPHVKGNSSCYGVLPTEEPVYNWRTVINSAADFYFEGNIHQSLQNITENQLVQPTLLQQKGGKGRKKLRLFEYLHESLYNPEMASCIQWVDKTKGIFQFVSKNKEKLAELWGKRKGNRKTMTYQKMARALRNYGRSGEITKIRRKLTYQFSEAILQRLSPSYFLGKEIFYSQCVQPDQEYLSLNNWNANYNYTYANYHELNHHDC
# Summary of the method: as §1
# ELF4 = ELF4 (Homo sapiens, UniProt Q99607 1-663); details: protein: recombinant; tags: N-terminal GST; dsDNA, one strand shown
# Chain of ELF4 (Q99607 whole entry): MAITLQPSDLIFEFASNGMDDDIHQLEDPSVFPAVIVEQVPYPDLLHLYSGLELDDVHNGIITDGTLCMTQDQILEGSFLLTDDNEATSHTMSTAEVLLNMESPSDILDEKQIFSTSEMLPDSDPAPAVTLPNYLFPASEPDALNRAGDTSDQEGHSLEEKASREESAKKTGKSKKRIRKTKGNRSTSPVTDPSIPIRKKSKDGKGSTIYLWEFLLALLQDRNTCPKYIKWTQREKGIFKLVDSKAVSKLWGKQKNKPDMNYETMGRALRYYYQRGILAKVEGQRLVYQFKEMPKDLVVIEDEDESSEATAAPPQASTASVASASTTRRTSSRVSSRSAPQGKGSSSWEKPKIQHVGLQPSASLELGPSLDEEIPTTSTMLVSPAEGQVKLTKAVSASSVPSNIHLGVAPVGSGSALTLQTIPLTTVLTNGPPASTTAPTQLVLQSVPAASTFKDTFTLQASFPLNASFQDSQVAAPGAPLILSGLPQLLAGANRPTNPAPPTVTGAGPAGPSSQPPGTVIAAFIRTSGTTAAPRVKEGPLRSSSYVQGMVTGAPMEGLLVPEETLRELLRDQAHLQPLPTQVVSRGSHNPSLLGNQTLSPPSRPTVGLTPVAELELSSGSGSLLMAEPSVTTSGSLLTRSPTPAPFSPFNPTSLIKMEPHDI
# Summary of the method: as §1
# ELK4 = molecular target: T3, ELK4 (Homo sapiens, UniProt P28324-2 1-405); details: protein: recombinant; tags: N-terminal GST; dsDNA, one strand shown
# T3 sequence: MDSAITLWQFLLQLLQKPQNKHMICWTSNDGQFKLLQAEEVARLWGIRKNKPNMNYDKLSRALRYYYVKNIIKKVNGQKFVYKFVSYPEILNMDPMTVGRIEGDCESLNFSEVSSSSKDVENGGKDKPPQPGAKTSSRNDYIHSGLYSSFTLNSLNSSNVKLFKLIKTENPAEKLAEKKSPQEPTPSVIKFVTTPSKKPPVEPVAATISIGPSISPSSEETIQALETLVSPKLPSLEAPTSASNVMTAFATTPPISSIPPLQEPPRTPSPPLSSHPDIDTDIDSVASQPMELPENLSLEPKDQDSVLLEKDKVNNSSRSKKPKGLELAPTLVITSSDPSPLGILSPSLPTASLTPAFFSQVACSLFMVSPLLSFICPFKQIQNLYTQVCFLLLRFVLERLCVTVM
# Summary of the method: as §1
# ETV2 = molecular target: T4, ETV2 (Homo sapiens, UniProt O00321 1-342); details: protein: recombinant; tags: N-terminal GST; dsDNA, one strand shown
# T4 sequence: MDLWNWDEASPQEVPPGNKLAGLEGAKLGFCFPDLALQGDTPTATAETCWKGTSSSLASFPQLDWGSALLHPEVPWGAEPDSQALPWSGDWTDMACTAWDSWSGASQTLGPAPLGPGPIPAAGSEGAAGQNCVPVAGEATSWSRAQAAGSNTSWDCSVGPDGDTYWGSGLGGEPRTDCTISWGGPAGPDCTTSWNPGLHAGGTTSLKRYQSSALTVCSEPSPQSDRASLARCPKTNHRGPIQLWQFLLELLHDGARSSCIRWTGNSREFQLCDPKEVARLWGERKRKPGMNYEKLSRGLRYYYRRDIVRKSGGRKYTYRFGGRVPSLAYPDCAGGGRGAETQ
# Summary of the method: as §1
# ELF3 = molecular target: T5, ELF3 (Homo sapiens, UniProt P78545 1-371); details: protein: recombinant; tags: N-terminal GST; dsDNA, one strand shown
# T5 sequence: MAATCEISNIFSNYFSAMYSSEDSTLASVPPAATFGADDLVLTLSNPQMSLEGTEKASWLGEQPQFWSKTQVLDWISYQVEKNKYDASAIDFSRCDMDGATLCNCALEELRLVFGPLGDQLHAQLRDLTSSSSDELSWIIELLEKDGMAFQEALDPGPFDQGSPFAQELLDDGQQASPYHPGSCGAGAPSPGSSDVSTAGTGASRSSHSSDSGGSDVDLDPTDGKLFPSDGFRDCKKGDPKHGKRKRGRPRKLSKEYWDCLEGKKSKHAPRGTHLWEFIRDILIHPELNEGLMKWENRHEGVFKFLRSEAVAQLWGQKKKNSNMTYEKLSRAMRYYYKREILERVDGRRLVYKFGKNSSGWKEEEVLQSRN
# Summary of the method: as §1
# CRX = CRX (Homo sapiens, UniProt O43186 1-299); details: protein: recombinant; tags: N-terminal GST; dsDNA, one strand shown
# Chain of CRX (O43186 whole entry): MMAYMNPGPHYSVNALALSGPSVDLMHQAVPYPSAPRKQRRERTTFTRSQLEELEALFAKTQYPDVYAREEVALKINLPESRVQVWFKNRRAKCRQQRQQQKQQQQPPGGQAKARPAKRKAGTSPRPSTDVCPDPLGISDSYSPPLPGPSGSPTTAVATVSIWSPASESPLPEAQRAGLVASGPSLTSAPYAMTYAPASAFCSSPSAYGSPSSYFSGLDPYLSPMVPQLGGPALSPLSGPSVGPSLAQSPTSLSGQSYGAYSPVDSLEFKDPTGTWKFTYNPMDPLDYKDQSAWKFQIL
# Summary of the method: as §1
# ETV1 = ETV1 (Homo sapiens, UniProt P50549 1-477); details: protein: recombinant; tags: N-terminal GST; dsDNA, one strand shown
# Chain of ETV1 (P50549 whole entry): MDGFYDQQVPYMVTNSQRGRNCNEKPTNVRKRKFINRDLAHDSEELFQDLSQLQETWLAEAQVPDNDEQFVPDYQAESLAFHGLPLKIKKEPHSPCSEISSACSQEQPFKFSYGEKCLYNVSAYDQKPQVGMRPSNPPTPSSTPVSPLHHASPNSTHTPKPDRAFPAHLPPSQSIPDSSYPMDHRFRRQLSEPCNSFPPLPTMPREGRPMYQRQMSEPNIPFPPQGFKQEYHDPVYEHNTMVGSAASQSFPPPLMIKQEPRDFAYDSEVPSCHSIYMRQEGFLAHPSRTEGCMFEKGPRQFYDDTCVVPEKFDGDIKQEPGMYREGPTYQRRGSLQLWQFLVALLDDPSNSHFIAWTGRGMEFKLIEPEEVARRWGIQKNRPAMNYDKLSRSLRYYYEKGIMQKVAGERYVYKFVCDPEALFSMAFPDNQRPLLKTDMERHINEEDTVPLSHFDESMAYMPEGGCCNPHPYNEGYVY
# Summary of the method: as §1
# ERF = molecular target: T6, ERF (Homo sapiens, UniProt P50548 1-548); details: protein: recombinant; tags: N-terminal GST; dsDNA, one strand shown
# T6 sequence: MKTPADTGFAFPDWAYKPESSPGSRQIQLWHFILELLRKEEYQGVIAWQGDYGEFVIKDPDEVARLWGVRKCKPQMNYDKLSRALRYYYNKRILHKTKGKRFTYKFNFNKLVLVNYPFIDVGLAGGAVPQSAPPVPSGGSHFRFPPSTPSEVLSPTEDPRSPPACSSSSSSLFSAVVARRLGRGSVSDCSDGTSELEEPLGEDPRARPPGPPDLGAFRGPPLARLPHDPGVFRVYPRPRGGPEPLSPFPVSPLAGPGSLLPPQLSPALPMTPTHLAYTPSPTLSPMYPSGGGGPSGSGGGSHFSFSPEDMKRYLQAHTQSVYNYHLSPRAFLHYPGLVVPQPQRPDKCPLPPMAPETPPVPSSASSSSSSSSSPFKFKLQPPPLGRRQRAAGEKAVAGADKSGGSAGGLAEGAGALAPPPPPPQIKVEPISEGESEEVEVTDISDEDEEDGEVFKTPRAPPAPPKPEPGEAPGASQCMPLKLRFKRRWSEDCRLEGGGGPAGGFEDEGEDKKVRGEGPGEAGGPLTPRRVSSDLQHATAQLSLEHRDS
# Summary of the method: as §1
# ETV3L = molecular target: T7, ETV3L (Homo sapiens, UniProt Q6ZN32 1-361); details: protein: recombinant; tags: N-terminal GST; dsDNA, one strand shown
# T7 sequence: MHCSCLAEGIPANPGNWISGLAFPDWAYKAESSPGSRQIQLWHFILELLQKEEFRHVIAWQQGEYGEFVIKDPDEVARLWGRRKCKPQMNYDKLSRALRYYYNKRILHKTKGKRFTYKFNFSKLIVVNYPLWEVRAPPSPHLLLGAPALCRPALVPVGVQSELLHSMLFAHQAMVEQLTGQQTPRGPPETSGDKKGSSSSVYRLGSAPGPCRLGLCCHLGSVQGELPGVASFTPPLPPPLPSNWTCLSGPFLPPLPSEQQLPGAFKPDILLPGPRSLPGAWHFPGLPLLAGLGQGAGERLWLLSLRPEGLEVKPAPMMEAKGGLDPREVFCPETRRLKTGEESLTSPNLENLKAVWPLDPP
# Summary of the method: as §1
# ETS2 = molecular target: T8, ETS2 (Homo sapiens, UniProt P15036 1-469); details: protein: recombinant; tags: N-terminal GST; dsDNA, one strand shown
# T8 sequence: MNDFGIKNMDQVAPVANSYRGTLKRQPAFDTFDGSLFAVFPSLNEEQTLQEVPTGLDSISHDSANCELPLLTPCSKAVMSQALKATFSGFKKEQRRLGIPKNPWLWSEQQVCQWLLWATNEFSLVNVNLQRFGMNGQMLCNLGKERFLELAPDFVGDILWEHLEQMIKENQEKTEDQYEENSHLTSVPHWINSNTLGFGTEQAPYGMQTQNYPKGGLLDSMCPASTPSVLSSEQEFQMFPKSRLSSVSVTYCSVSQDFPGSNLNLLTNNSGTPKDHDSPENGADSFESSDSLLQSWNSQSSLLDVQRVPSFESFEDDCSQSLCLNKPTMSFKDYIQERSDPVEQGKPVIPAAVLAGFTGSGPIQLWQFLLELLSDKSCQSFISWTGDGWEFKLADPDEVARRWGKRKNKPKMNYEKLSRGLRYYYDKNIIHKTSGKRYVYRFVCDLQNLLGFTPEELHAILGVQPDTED
# Summary of the method: as §1
# SPDEF = molecular target: T9, SPDEF (Homo sapiens, UniProt O95238 1-335); details: protein: recombinant; tags: N-terminal GST; dsDNA, one strand shown
# T9 sequence: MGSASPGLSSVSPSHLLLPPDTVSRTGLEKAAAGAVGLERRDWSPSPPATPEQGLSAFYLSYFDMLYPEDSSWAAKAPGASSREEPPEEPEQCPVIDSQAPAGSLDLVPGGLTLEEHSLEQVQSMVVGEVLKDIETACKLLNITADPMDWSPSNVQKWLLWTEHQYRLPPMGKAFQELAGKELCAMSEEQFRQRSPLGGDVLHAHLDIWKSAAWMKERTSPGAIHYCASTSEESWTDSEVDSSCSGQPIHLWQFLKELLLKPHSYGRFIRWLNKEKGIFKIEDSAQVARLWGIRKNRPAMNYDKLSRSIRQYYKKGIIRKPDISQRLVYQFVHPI
# Summary of the method: as §1
# ETV7 = molecular target: T10, ETV7 (Homo sapiens, UniProt Q9Y603 1-341); details: protein: recombinant; tags: N-terminal GST; dsDNA, one strand shown
# T10 sequence: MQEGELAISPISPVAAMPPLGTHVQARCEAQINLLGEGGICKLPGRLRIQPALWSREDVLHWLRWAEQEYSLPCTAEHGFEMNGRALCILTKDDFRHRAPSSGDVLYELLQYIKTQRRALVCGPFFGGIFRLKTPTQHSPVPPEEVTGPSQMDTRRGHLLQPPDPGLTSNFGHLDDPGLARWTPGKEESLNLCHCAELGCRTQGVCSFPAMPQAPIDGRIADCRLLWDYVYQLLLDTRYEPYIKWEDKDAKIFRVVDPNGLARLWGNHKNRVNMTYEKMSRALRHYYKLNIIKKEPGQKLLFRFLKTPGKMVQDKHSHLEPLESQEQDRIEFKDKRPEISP
# Summary of the method: as §1
# ELF5 = molecular target: T11, ELF5 (Homo sapiens, UniProt Q9UKW6-2 1-255); details: protein: recombinant; tags: N-terminal GST; dsDNA, one strand shown
# T11 sequence: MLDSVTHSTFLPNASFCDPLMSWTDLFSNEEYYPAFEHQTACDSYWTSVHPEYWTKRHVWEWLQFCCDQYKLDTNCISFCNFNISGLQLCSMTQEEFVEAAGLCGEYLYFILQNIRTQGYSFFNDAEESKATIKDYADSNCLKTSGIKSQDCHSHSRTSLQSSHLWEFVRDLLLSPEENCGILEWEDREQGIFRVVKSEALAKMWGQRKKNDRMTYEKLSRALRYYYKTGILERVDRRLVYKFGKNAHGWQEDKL
# Summary of the method: as §1
# ETV3 = molecular target: T12, ETV3 (Homo sapiens, UniProt P41162-2 1-143); details: protein: recombinant; tags: N-terminal GST; dsDNA, one strand shown
# T12 sequence: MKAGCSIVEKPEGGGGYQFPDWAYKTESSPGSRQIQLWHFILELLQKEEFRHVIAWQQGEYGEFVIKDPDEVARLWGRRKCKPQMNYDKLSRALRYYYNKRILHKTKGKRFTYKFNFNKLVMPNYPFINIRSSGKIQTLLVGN
# Summary of the method: as §1
# ETV6 = ETV6 (Homo sapiens, UniProt P41212 1-452); details: protein: recombinant; tags: N-terminal GST; dsDNA, one strand shown
# Chain of ETV6 (P41212 whole entry): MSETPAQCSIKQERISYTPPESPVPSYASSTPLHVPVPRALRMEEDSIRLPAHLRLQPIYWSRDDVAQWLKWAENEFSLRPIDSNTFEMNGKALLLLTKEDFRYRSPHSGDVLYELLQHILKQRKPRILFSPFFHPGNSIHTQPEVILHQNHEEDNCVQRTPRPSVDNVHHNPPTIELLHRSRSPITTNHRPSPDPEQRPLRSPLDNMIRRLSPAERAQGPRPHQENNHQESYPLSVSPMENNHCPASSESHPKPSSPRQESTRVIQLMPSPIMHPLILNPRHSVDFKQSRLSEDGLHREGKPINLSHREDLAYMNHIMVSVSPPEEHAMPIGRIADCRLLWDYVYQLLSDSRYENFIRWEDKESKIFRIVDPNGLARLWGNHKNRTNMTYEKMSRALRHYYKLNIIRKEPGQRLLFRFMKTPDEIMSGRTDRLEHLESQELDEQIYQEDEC
# Summary of the method: as §1
sequence,measurement,setting,value
ATTTGC,binding signal,FEV,"1.29 fold enrichment (6-mer frequency, TF over GST control)"
same,binding signal,ETV5,"1.4 fold enrichment (6-mer frequency, TF over GST control)"
same,binding signal,HSF1,"1.47 fold enrichment (6-mer frequency, TF over GST control)"
same,binding signal,SPIC,"1.29 fold enrichment (6-mer frequency, TF over GST control)"
same,binding signal,ELF4,"1.23 fold enrichment (6-mer frequency, TF over GST control)"
same,binding signal,ELK4,"1.3 fold enrichment (6-mer frequency, TF over GST control)"
same,binding signal,ETV2,"1.23 fold enrichment (6-mer frequency, TF over GST control)"
same,binding signal,ELF3,"1.33 fold enrichment (6-mer frequency, TF over GST control)"
same,binding signal,CRX,"1.5 fold enrichment (6-mer frequency, TF over GST control)"
same,binding signal,ETV1,"1.38 fold enrichment (6-mer frequency, TF over GST control)"
same,binding signal,ERF,"1.32 fold enrichment (6-mer frequency, TF over GST control)"
same,binding signal,ETV3L,"1.26 fold enrichment (6-mer frequency, TF over GST control)"
same,binding signal,ETS2,"1.28 fold enrichment (6-mer frequency, TF over GST control)"
same,binding signal,SPDEF,"1.27 fold enrichment (6-mer frequency, TF over GST control)"
same,binding signal,ETV7,"1.43 fold enrichment (6-mer frequency, TF over GST control)"
same,binding signal,ELF5,"1.25 fold enrichment (6-mer frequency, TF over GST control)"
same,binding signal,ETV3,"1.37 fold enrichment (6-mer frequency, TF over GST control)"
same,binding signal,ETV6,"1.27 fold enrichment (6-mer frequency, TF over GST control)"

# From publication PMC7862700, “An all-to-all approach to the identification of sequence-specific readers for epigenetic DNA modifications on cytosine”
